The record followed here is PubChem BioAssay.

Tested on in one assay: not listed separately
As to the kind of experiment: probe aInhba binding on compound microarray – biochemical, small-molecule microarray, 635/667 nm fluorescence, primary screen (AID 1148).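 Further: score merges 667nm spot fluorescence with signal-to-noise for antibody binding to printed compounds.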 The following applies: higher = more signal.
Consider `Cc1ccc(S(=O)(=O)N[C@@H]2COC(=O)[C@H](C)COC(=O)CC=C[C@H]2C)cc1`, for which the composite z-score is -0.224.
Still for that read-out and setting: the result for `C=CC[C@@H]1C=C[C@H](ON=C2c3cc(OC)ccc3O[C@H](c3cccc(OC)c3)[C@H]2O)[C@@H](CO)O1` reads -0.182.
On the same count and under the same terms, the result for `C=CCC(OC(C)=O)[C@@H]1[C@@H](N(Cc2cc3ccccc3o2)C(=O)Cc2ccc(F)cc2)c2cc(OCCCO)ccc2N1C(=O)Cc1ccc(OC)cc1` (stereo partly specified) reads -0.045; that for `CCOC(=O)[C@H](CC(C)C)NC(=O)CCC1CC(OC(=O)NCCc2ccc(F)cc2)CC2(CCCC(COC(=O)NCc3ccccc3)O2)O1` (stereo partly specified), -0.226.
`O=C1[C@H]2[C@H]3[C@H](O)[C@H](O)CC(=NOC[C@@H](O)COCc4ccco4)[C@H]3CC[C@H]2C(=O)N1Cc1ccc2c(c1)OCO2`: the composite z-score is -0.162.
As to `CC(CCC(=O)OC[C@H]1O[C@H](C#Cc2ccccc2)C=C[C@@H]1Oc1ccc(C)cc1)=NOC[C@@H](O)[C@H]1O[C@@H]2OC(C)(C)O[C@@H]2[C@H]1O`, the composite z-score is -0.178.
The same measure, in the same setting: the result for `CC(C)(C)N1CC=CC23O[C@@H]4C=CCCOC(=O)C4[C@H]2C(=O)N(CCCCCO)[C@@H]3C1=O` (stereo partly specified) reads 0.214.
For `CCc1cc2c(nc1CC)CCN(CCC(C)=NO[C@@H](C)c1cc(-c3c(C)cc(C)cc3C)no1)C2`, the composite z-score was -0.0762.
The same measure, in the same setting: under `CC(C)CON=C1C[C@@H](O)[C@@H](O)[C@@H]2[C@@H]3C(=O)N(Cc4ccccc4)C(=O)[C@@H]3CC[C@@H]12` stands -0.071.
Still for that read-out and setting: under `COCCCNC(=O)[C@@]1(C)c2ccccc2C(=O)N(Cc2ccc(OC(F)(F)F)cc2)[C@H]1c1ccc(CO)cc1` stands 0.185; under `O=C1C2=CC[C@H]3C(=O)N(Cc4ccc5c(c4)OCO5)C(=O)[C@H]3[C@H]2[C@H](O)[C@@H]2O[C@H]12`, -0.0933.
Take `COc1ccc(O[C@H]2C=C[C@@H](c3ccccc3)O[C@@H]2COC(=O)CCC(C)=NOC(C)CN2CCCCc3nc(C)c(C)cc32)cc1` (stereo partly specified): the composite z-score is -0.0719.
The same measure, in the same setting: under `CC(CCN1CCCCc2nc(C)c(C)cc21)=NOC(C)CN1CCCCc2nc(C)c(C)cc21` (stereo unspecified) stands 0.0528; under `O=C1[C@H]2[C@H]3[C@H](O)[C@H](O)CC(=NOCc4ccccc4)[C@@H]3CC[C@H]2C(=O)N1C1CCCCC1`, -0.533; under `COc1ccc([Si](C)(C)[C@@H]2[C@@H](CCO)O[C@]3(C(=O)N(Cc4ccc(NC(C)=O)cc4)c4ccccc43)[C@H]2C)cc1`, 0.16.
On the same count and under the same terms, the result for `Cc1cc2c(c(=O)o1)[C@H](O)[C@H]1O[C@H]1C2=O` reads -0.209.
Consider `O=C1[C@H]2[C@H]3[C@H](O)[C@H](O)CC(=NOC[C@@H](O)COCc4ccco4)[C@H]3CC[C@H]2C(=O)N1C1CCCCC1`, for which the composite z-score came to 0.158.
On the same count and under the same terms, the result for `[N-]=[N+]=Nc1ccccc1C[C@@]1(C(N)=O)N=C(c2ccc(OCCCO)cc2)O[C@@H]1c1ccccc1` reads 0.0561; that for `CCOC(=O)NN=C1C[C@@H](O)[C@@H](O)[C@@H]2[C@@H]3C(=O)N(CC)C(=O)[C@@H]3CC[C@@H]12`, -0.324; that for `CC(C)NC(=O)[C@@]1(c2ccc([N+](=O)[O-])cc2)CC(=O)N(CC23CC4CC(CC(C4)C2)C3)[C@@H]1c1ccc(CO)cc1I`, 0.0435.
`COC(=O)C1(C)C=C2C(=C(c3ccccc3)C(=O)C2C)CN1` (stereo unspecified) came in with a composite z-score of 0.12.
Still for that read-out and setting: under `O=C1[C@H]2[C@H]3[C@H](O)[C@H](O)CC(=NO[C@@H]4O[C@H](CO)[C@@H](O)[C@H](O)[C@H]4O)[C@@H]3CC[C@H]2C(=O)N1Cc1ccccc1` stands 0.0925; under `CCOC(=O)CCN1C(=O)[C@H]2[C@H]3[C@H](O)C=CC(=O)[C@@H]3CC[C@H]2C1=O`, 0.0104; under `Cc1cc2c(nc1C)CCCN2CC(C)ON=C1[C@H]2CCn3c(=O)n(-c4ccccc4)c(=O)n3[C@H]2[C@H](O)[C@@H]2O[C@H]12` (stereo partly specified), 0.0301.
Same read-out and setting: under `CCCCc1nc2c(c3c1C[C@H](C)OC3)CN(CCC(C)C)CC2` stands -0.0074.

The target in the next assay is Torsin-1A (Homo sapiens) (UniProt O14656). Description: TOR1A wild-type binding on microarray – cell lysate, small-molecule microarray, lysate, 635/667 nm, primary screen (AID 1149). The settings on record: COS7 hTOR1A-WT lysate, 635 nm fluorescence, higher = more signal.
Chain of Torsin-1A (Homo sapiens) (O14656 whole entry, looked up): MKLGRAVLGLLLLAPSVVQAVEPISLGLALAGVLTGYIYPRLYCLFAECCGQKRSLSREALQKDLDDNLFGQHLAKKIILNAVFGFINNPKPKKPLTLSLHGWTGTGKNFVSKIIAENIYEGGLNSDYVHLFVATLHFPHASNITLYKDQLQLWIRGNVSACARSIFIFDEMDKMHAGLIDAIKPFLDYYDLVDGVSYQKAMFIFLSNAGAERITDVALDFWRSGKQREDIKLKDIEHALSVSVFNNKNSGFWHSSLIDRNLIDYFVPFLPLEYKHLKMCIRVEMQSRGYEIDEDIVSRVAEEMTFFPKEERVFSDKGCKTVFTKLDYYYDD
Compound `CC(=O)OC[C@H]1O[C@@H](ON=C[C@@H](C)[C@H](OCc2ccccc2)C(C)C)[C@H](OC(C)=O)[C@@H](OC(C)=O)[C@@H]1OC(C)=O` displayed a composite z-score of 1.68.
The compound `CN1C(=O)C2C=CC(C(O)C(c3ccccc3)c3ccccc3)N(NC(=O)OC(C)(C)C)C2C1=O` (stereo unspecified) displayed a composite z-score of -0.05.
Same read-out and setting: under `COC(=O)C1=C(C)N(Cc2ccccc2)[C@]23O[C@](C(=O)OC)(C(=O)N2[C@@H]1c1ccccc1)[C@H]1CCOC(=O)[C@H]13` stands 0.252; under `C=C(CCCC)C(=O)CC[C@@H](OC(C)=O)c1cccc(OCCO)c1`, 1.29; under `CO[C@@H]1COC(=O)CC=C[C@@H](C)[C@@H]2C=C[C@@H](O)[C@@H](COC(=O)CC=C[C@H]1C)O2`, 0.666.
On the same count and under the same terms, under `COC(=O)[C@@]1(Cc2ccccc2)[C@H]2c3cc(C(=O)N4CCCC4)n(Cc4ccccn4)c3C[C@H]2CN1C(=O)c1ccccc1` stands 0.671; under `CCOC(=O)NN=C1C[C@@H](O)[C@@H](O)[C@@H]2[C@@H]3C(=O)N(C(C)(C)C)C(=O)[C@@H]3CC[C@@H]12`, 0.527.
Same read-out and setting: under `C=CCN1C(=O)[C@]2(O[C@H](CCn3cc(CCO)nn3)[C@@H]([Si](C)(C)c3ccc(OC)cc3)[C@@H]2C)c2cc(N3CCOC3=O)ccc21` stands 0.419.
Turning to `CCOc1ccc(N2C(=O)/C(=C/C=C/c3ccccc3OC)S(=O)(=O)C2c2cccc([N+](=O)[O-])c2)cc1` (stereo unspecified), the composite z-score was determined as 1.94.
Turning to `O[C@@H](Cc1ccccc1)[C@H]1C2C=CCCC(c3ccccc3)=C2CN1Cc1cccc(Cl)c1` (stereo partly specified), the composite z-score stood at 0.762.
Still for that read-out and setting: the result for `CO[C@H]1O[C@H](CO)[C@@H](OC(=O)Nc2ccc(C#N)cc2)[C@H](OC(=O)c2cc3ccccc3[nH]2)[C@H]1OC(=O)c1cc2ccccc2[nH]1` reads 0.91; that for `Cc1ccc(S(=O)(=O)N[C@@H]2COC(=O)[C@H](C)COC(=O)CC=C[C@H]2C)cc1`, 1.06.
In the case of `C=CC[C@@H]1C=C[C@H](ON=C2c3cc(OC)ccc3O[C@H](c3cccc(OC)c3)[C@H]2O)[C@@H](CO)O1`, the composite z-score is -0.0807.
Consider `C=CCC(OC(C)=O)[C@@H]1[C@@H](N(Cc2cc3ccccc3o2)C(=O)Cc2ccc(F)cc2)c2cc(OCCCO)ccc2N1C(=O)Cc1ccc(OC)cc1` (stereo partly specified), for which the composite z-score was -0.499.
`CCOC(=O)[C@H](CC(C)C)NC(=O)CCC1CC(OC(=O)NCCc2ccc(F)cc2)CC2(CCCC(COC(=O)NCc3ccccc3)O2)O1` (stereo partly specified) yielded a composite z-score of 1.47.
Still for that read-out and setting: the result for `O=C1[C@H]2[C@H]3[C@H](O)[C@H](O)CC(=NOC[C@@H](O)COCc4ccco4)[C@H]3CC[C@H]2C(=O)N1Cc1ccc2c(c1)OCO2` reads 3.53; that for `CC(CCC(=O)OC[C@H]1O[C@H](C#Cc2ccccc2)C=C[C@@H]1Oc1ccc(C)cc1)=NOC[C@@H](O)[C@H]1O[C@@H]2OC(C)(C)O[C@@H]2[C@H]1O`, -0.526.
On the same count and under the same terms, under `CC(C)(C)N1CC=CC23O[C@@H]4C=CCCOC(=O)C4[C@H]2C(=O)N(CCCCCO)[C@@H]3C1=O` (stereo partly specified) stands 1.11; under `CCc1cc2c(nc1CC)CCN(CCC(C)=NO[C@@H](C)c1cc(-c3c(C)cc(C)cc3C)no1)C2`, -0.233.
On the same count and under the same terms, the result for `CC(C)CON=C1C[C@@H](O)[C@@H](O)[C@@H]2[C@@H]3C(=O)N(Cc4ccccc4)C(=O)[C@@H]3CC[C@@H]12` reads 0.407.
Take `COCCCNC(=O)[C@@]1(C)c2ccccc2C(=O)N(Cc2ccc(OC(F)(F)F)cc2)[C@H]1c1ccc(CO)cc1`: the composite z-score turned out to be 0.13.
Compound `O=C1C2=CC[C@H]3C(=O)N(Cc4ccc5c(c4)OCO5)C(=O)[C@H]3[C@H]2[C@H](O)[C@@H]2O[C@H]12` returned a composite z-score of 0.475.
The compound `COc1ccc(O[C@H]2C=C[C@@H](c3ccccc3)O[C@@H]2COC(=O)CCC(C)=NOC(C)CN2CCCCc3nc(C)c(C)cc32)cc1` (stereo partly specified) returned a composite z-score of -0.406.
The same measure, in the same setting: the result for `CC(CCN1CCCCc2nc(C)c(C)cc21)=NOC(C)CN1CCCCc2nc(C)c(C)cc21` (stereo unspecified) reads 2.88.
`O=C1[C@H]2[C@H]3[C@H](O)[C@H](O)CC(=NOCc4ccccc4)[C@@H]3CC[C@H]2C(=O)N1C1CCCCC1` had a composite z-score of -0.0289.
`COc1ccc([Si](C)(C)[C@@H]2[C@@H](CCO)O[C@]3(C(=O)N(Cc4ccc(NC(C)=O)cc4)c4ccccc43)[C@H]2C)cc1` gave a composite z-score of 0.412.
Still for that read-out and setting: under `Cc1cc2c(c(=O)o1)[C@H](O)[C@H]1O[C@H]1C2=O` stands 0.284.
Same read-out and setting: the result for `O=C1[C@H]2[C@H]3[C@H](O)[C@H](O)CC(=NOC[C@@H](O)COCc4ccco4)[C@H]3CC[C@H]2C(=O)N1C1CCCCC1` reads 2.07; that for `[N-]=[N+]=Nc1ccccc1C[C@@]1(C(N)=O)N=C(c2ccc(OCCCO)cc2)O[C@@H]1c1ccccc1`, 0.296.
The same measure, in the same setting: under `CCOC(=O)NN=C1C[C@@H](O)[C@@H](O)[C@@H]2[C@@H]3C(=O)N(CC)C(=O)[C@@H]3CC[C@@H]12` stands 0.0252; under `CC(C)NC(=O)[C@@]1(c2ccc([N+](=O)[O-])cc2)CC(=O)N(CC23CC4CC(CC(C4)C2)C3)[C@@H]1c1ccc(CO)cc1I`, 0.484; under `COC(=O)C1(C)C=C2C(=C(c3ccccc3)C(=O)C2C)CN1` (stereo unspecified), -0.366.
As to `O=C1[C@H]2[C@H]3[C@H](O)[C@H](O)CC(=NO[C@@H]4O[C@H](CO)[C@@H](O)[C@H](O)[C@H]4O)[C@@H]3CC[C@H]2C(=O)N1Cc1ccccc1`, the composite z-score was -0.333.
On the same count and under the same terms, the result for `CCOC(=O)CCN1C(=O)[C@H]2[C@H]3[C@H](O)C=CC(=O)[C@@H]3CC[C@H]2C1=O` reads 0.327; that for `Cc1cc2c(nc1C)CCCN2CC(C)ON=C1[C@H]2CCn3c(=O)n(-c4ccccc4)c(=O)n3[C@H]2[C@H](O)[C@@H]2O[C@H]12` (stereo partly specified), -0.0339.
The compound `CCCCc1nc2c(c3c1C[C@H](C)OC3)CN(CCC(C)C)CC2` gave a composite z-score of 0.888.
